Bioassay records deposited in PubChem BioAssay by National Center for Advancing Translational Sciences (NCATS).
TDP1 cell CPT = growth inhibition of DT40 Tdp1-/-;hTDP1 cells with camptothecin (screen for TDP1 inhibitors); chicken DT40 Tdp1-/-;hTDP1 cells + 20 nM CPT, ATP luminescence, 48 h; Potency, µM (top dose mostly 46.2 µM), actives largely listed as inhibitors; actives 12% (n = 420,000); AID 686979; also: nearly all actives have a fitted effect of over 55% in size
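Chicken DT40 Tdp1-/- cells stably complemented with human TDP1 were seeded at 400 cells/well in medium containing 20 nM camptothecin, exposed to pin-transferred compounds, and grown at 37 °C for at least 48 hr. Viability was read as ATP luminescence.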
KB-V1 cytotox = kills drug-selected multidrug resistant KB-V1 cells. KB-V1 MDR cells viability, CellTiter-Glo, 72 h. Potency, µM (series often up to 46.1 µM), most hits filed as cytotoxic. actives 3.4% (n = 400,000); also: nearly all actives have a fitted effect of over 60% in size
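Drug-selected KB-V1 cells, grown in DMEM lacking phenol red with 10% FBS, receive compound titrations; after three days at 37 degrees C, surviving cell ATP is quantified by CellTiter-Glo luminescence and responses normalized and curve-fitted.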
TDP1 cell noCPT = qHTS for Inhibitors of human tyrosyl-DNA phosphodiesterase 1 (TDP1): qHTS in cells in absence of CPT. DT40 Tdp1-/- hTDP1 cells, no CPT, ATP luminescence, 48 h. Potency, µM (top dose mostly 46.2 µM), actives largely listed as inhibitors. actives 15% (n = 420,000); also: nearly all actives have a fitted effect of over 55% in size
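DT40 Tdp1-/-;hTDP1 cells, no CPT (DMSO vehicle only), 400 cells/well; compounds pin-transferred; ≥48 hr, 37 °C; CellTiter-Glo 30 min RT dark, luminescence read.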
HT1080-NT tox = kills 2HG-producing HT-1080-NT fibrosarcoma cells; HT-1080-NT fibrosarcoma viability, CellTiter-Glo ATP luminescence, 48 h; Potency, µM (top dose mostly 46.1 µM), hits mostly cytotoxic; actives 1.6% (n = 360,000); AID 686970;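 also: NT is the 2HG producing partner of a matched IDH1 knockdown line; nearly all actives have a fitted effect of over 55% in size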
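Read-out is CellTiter-Glo luminescence after 10 minutes at room temperature, following 48 hours' compound treatment of HT-1080-NT cells (750 cells/well, RPMI, 5% FBS, 37 degrees C).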
HT1080 IDH1KD tx = toxicity to HT-1080 IDH1 knockdown cells (counter line); HT-1080 IDH1 knockdown viability, ATP luminescence, 48 h; Potency, µM (highest dose often 46.1 µM), hits mostly cytotoxic; actives 2% (n = 360,000); AID 686971
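After a 2 h attachment period, IDH1KD HT-1080 cells took pin-transferred compound for 48 h at 37 °C; ATP-based luminescence after 10 min room-temperature reagent incubation reported viability.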
KB-3-1 tox = kills parental KB-3-1 adenocarcinoma cells | Potency, µM (titrated, usually from 46.1 µM), hits mostly cytotoxic | AID 1347075 | KB-3-1 viability, CellTiter-Glo ATP luminescence, 72 h | actives 1.4% (n = 400,000); also: nearly all actives have a fitted effect of over 60% in size
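Viability of parental KB-3-1 cells, measured by CellTiter-Glo luminescence, followed a 72 h incubation at 37 °C with pinned compounds in phenol-red-free DMEM containing 10% FBS.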
Large screens that a line does not name were inactive; ! = not active in a repeat. This is a sample that favours compounds with a hit; in the whole collection about 19% have one here. Calls follow the shape of the dose curve; as a rule, active = well fitted curve in the direction sought with a large enough effect; inconclusive = small, poorly fitted or top-dose-only effect, or another doubt; inactive = no such curve, though single readings can be large; an effect the other way counts as inactive or inconclusive.

CN(C)c1ccc(NC(=O)Cn2cc(S(=O)(=O)Cc3cccc(Cl)c3)c3ccccc32)cc1	TDP1 cell CPT inconclusive, TDP1 cell noCPT inconclusive (no result: HT1080-NT tox, HT1080 IDH1KD tx)
CC(C)NC(=S)NN=C1c2ccccc2-c2ccccc21	TDP1 cell CPT 23.1µM, KB-V1 cytotox inconclusive, TDP1 cell noCPT 7.31µM
CCOC(=O)C(Sc1cc(-c2ccccc2)nc2ncnn12)C(C)=O (stereo not given)	TDP1 cell CPT inconclusive, TDP1 cell noCPT 18.4µM, HT1080-NT tox inconclusive, KB-3-1 tox inconclusive
COc1ccc(NC(=O)C2CC(c3ccc(OC)c(OC)c3)=NO2)cc1OC (stereo not given)	none
CC1CN(C(=O)c2ccccc2OCc2ccc(Cl)cc2Cl)CC(C)O1 (stereo not given)	TDP1 cell CPT 16µM, TDP1 cell noCPT 3.7µM
CCOCc1nc(N)nc(N)c1-c1cccc(Cl)c1	TDP1 cell CPT 8.2µM, TDP1 cell noCPT 7.31µM, HT1080-NT tox inconclusive, HT1080 IDH1KD tx inconclusive
Nc1c(-c2nc(-c3ccccc3)cs2)c2ccccn2c1C(=O)c1ccc2c(c1)OCO2	TDP1 cell CPT 18.4µM, KB-V1 cytotox inconclusive, TDP1 cell noCPT 6.51µM, KB-3-1 tox inconclusive (no result: HT1080-NT tox, HT1080 IDH1KD tx)
CCN(CC)c1ccc(NC(=O)C2CCCN(S(=O)(=O)c3cnc[nH]3)C2)c(C)c1 (stereo not given)	TDP1 cell CPT inconclusive
CCOc1ccc(CCNC(=O)CCSCc2ccc(Cl)cc2)cc1OCC	TDP1 cell CPT inconclusive, TDP1 cell noCPT 23µM (no result: KB-V1 cytotox, HT1080-NT tox, HT1080 IDH1KD tx, KB-3-1 tox)
Cc1cn([C@H]2C[C@H](O)[C@@H](/C=C/C(=O)NCCC(C)C)O2)c(=O)[nH]c1=O	KB-V1 cytotox inconclusive
COCCC(=O)N1CCC(Oc2ccc(C(=O)NCCc3ccccn3)cc2)CC1	none
Cn1c(=O)c2[nH]c(COc3ccc(C(C)(C)C)cc3)nc2n(C)c1=O	TDP1 cell CPT 8.2µM, TDP1 cell noCPT 4.6µM, KB-3-1 tox inconclusive
Cc1ccccc1-n1c(=O)cc(N2CCN(C(=O)c3ccco3)CC2)[nH]c1=O	none
Clc1ccc(-c2cn3ccccc3n2)cc1	none
c1ccc2c(c1)nnn2CNc1nccs1	TDP1 cell CPT 9.2µM
CC(=O)c1cccc(CN2CCCC(C(=O)Nc3ccc(-c4ccco4)cc3)C2)c1 (stereo not given)	TDP1 cell CPT 15µM, TDP1 cell noCPT inconclusive, HT1080 IDH1KD tx inconclusive
O=C(CCN1C(=O)/C(=C/c2ccccc2)SC1=S)N[C@@H](CO)Cc1ccccc1	TDP1 cell CPT 18µM, TDP1 cell noCPT 10µM, KB-3-1 tox inconclusive
Cc1c(NC(=O)Nc2ccc([N+](=O)[O-])cc2)c(=O)n(-c2ccccc2)n1C	TDP1 cell CPT inconclusive, TDP1 cell noCPT 20.6µM
COc1ccc(CNc2nn3c(-c4cccc(C(=O)N(C)C)c4)cnc3s2)cc1	TDP1 cell CPT 23µM, TDP1 cell noCPT 18µM
CCN(CC)c1ccc(NC(=O)CCN2C(=O)c3ccccc3S2(=O)=O)c(C)c1	none
O=C(CCN1C(=O)/C(=C/c2ccccc2)SC1=S)Nc1ccccn1	none
Cn1c(N)c(C(=O)COC(=O)Cc2c(F)cccc2Cl)c(=O)n(C)c1=O	none
Cc1ccccc1NC(=O)CSc1nc2ccc(NC(=O)c3ccccc3)cc2s1	TDP1 cell CPT inconclusive, TDP1 cell noCPT 16µM (no result: HT1080-NT tox, HT1080 IDH1KD tx)
O=C(Cn1cnc([N+](=O)[O-])n1)N/N=C/c1ccc(O)cc1O	TDP1 cell CPT inconclusive, TDP1 cell noCPT 12µM, HT1080-NT tox inconclusive, HT1080 IDH1KD tx 18µM
Nc1ncnc2c1ccn2[C@H]1CN(Cc2ccc(Cl)cc2)C[C@@H](CO)O1	TDP1 cell CPT 16.4µM, TDP1 cell noCPT 13µM
O=C1C(=O)c2ccccc2C(O)=C1C1CCC(c2ccc(Cl)cc2)CC1 (stereo not given)	TDP1 cell CPT inconclusive, KB-V1 cytotox inconclusive, TDP1 cell noCPT 2.3µM!, HT1080-NT tox inconclusive, KB-3-1 tox inconclusive
COc1cccc(OCCCCn2c(-c3ccc(Cl)cc3)nc3ccccc3c2=O)c1	KB-3-1 tox inconclusive (no result: HT1080-NT tox, HT1080 IDH1KD tx)
CC(=O)c1c(C)[nH]c(C(=O)CSc2nnc(-c3ccccc3)o2)c1C	TDP1 cell CPT 16.4µM, TDP1 cell noCPT 14.6µM
Cc1cc(C)n(CC(=O)N/N=C/c2cccs2)n1	HT1080-NT tox inconclusive
Cn1c(=O)c(/C=C/c2ccc(F)cc2)nc2ccccc21	TDP1 cell CPT inconclusive, KB-V1 cytotox inconclusive, TDP1 cell noCPT 23.1µM, KB-3-1 tox inconclusive
Fc1ccccc1OCCCn1ccnc1	KB-V1 cytotox inconclusive
CN(CC1CCCO1)S(=O)(=O)c1ccc(C(=O)Nc2nc3cc4c(cc3s2)OCO4)cc1 (stereo not given)	TDP1 cell CPT 7.3µM, TDP1 cell noCPT 10µM
O=C(c1cc2ccccc2[nH]1)N1CCOCC1	none
CCN1CCN(Cc2ccc(NC(=O)c3ccc(C)c(NC(=O)c4cccc5[nH]ccc45)c3)cc2C(F)(F)F)CC1	TDP1 cell CPT 12µM, KB-V1 cytotox inconclusive, TDP1 cell noCPT 13µM, HT1080-NT tox inconclusive, HT1080 IDH1KD tx inconclusive, KB-3-1 tox 16µM!
CC(=O)c1cccc(NS(=O)(=O)c2cc3c(cc2C)n(C)c(=O)c(=O)n3C)c1	KB-V1 cytotox inconclusive (no result: HT1080-NT tox, HT1080 IDH1KD tx)
CC(C)CNS(=O)(=O)c1ccc(NC(=O)Cn2nc(-c3ccc(F)cc3)ccc2=O)cc1	TDP1 cell CPT inconclusive, TDP1 cell noCPT inconclusive
Cc1nn2c(=O)cc(COC(=O)c3ccco3)nc2s1	none (no result: HT1080-NT tox, HT1080 IDH1KD tx)
O=C(Nc1nc2c(s1)CCCC2)c1ccc(S(=O)(=O)N2CCCc3ccccc32)cc1	TDP1 cell CPT inconclusive, KB-V1 cytotox 2.6µM, TDP1 cell noCPT inconclusive, KB-3-1 tox 5.8µM
Cc1cccc(C)c1NC(=O)C(c1ccccc1OC(F)(F)F)N1CCC(c2ccccc2)CC1 (stereo not given)	TDP1 cell CPT inconclusive, KB-V1 cytotox inconclusive, TDP1 cell noCPT 16µM, HT1080 IDH1KD tx inconclusive
COc1ccc(N(C(=O)c2snc(C(N)=O)c2N)C(C(=O)NCc2ccccc2)c2ccc(O)cc2)cc1 (stereo not given)	TDP1 cell CPT inconclusive, TDP1 cell noCPT 23µM
CCCCNCCOCCOc1ccc(C)cc1Br	TDP1 cell CPT 16µM, KB-V1 cytotox 16µM, TDP1 cell noCPT 23µM
